# Bioassay records from PubChem.
# DRD3 antagonist = blocks the human D3 dopamine receptor; P35462; actives 2.5% (n = 360,000); D3R cells, DiscoveRx beta-arrestin luminescence, antagonist mode; hits give low values; max response, negative = inhibition, %; in the data active = max response below about -50%; inconclusive = no clear call, values can overlap the other calls; also: % is scaled to controls: 0 for no effect and ±100 for the full control effect
# Target sequence (P35462 whole entry, looked up): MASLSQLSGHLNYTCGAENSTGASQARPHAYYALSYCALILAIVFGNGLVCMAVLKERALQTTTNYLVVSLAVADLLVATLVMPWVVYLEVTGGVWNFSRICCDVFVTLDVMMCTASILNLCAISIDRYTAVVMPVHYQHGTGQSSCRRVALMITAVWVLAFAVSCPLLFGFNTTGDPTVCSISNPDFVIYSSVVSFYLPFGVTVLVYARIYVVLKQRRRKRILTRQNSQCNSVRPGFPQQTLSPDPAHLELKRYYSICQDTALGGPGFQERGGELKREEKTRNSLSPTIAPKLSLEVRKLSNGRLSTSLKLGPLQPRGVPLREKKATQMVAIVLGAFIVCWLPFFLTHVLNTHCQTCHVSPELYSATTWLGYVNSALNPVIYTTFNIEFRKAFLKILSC
#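 Cells plated overnight at 1500 cells/well, then exposed to library compounds with dopamine controls for 90 minutes at 37 degrees C. DiscoveRx reagent added for 30–60 minutes at room temperature; luminescence read, quantitative HTS format.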
# DRD3 agonist = agonists of human D3 dopamine receptor | max activation, % | actives 0.58% (n = 410,000) | AID 652048 | P35462 | D3R DiscoveRx beta-arrestin cells, luminescence, 90 min; in the data active = max activation above about 30%; also: 0% is about no effect
#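 Agonist-mode cell screen: cells plated at 1500/well and incubated overnight at 37 °C, then exposed to library compounds for 90 min at 37 °C. Detection reagent was added for 30–60 min at room temperature, and luminescence was read.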
# DT40 TDP1 CPT = DT40-hTDP1 cell growth loss with CPT; chicken DT40 Tdp1-/-;hTDP1 cells + 20 nM CPT, ATP luminescence, 48 h; Potency, µM (series often up to 46.2 µM), inactives show top-dose activity change, negative = growth inhibition, usual class: inhibitors; actives 12% (n = 420,000); AID 686979; also: potency is read from the fitted curve at half-maximal effect; % is scaled to controls: 0 for no effect and ±100 for the full control effect; nearly all actives have a fitted effect of over 55% in size
#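 Cell growth measured by CellTiter-Glo luminescence after a minimum 48 h, 37 C compound exposure with 20 nM CPT in Tdp1-knockout DT40 cells stably expressing hTDP1, seeded 400/well; qHTS titration format.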
# ClpP mod = qHTS Assay for Activators of ClpP | AID 651965, 2013 | actives 1.9% (n = 340,000) | Potency, µM (top dose mostly 57.5 µM), for the others: at the top dose activity change, negative = active | ATP-dependent Clp protease proteolytic subunit (Bacillus subtilis (strain 168)), P80244 | purified B. subtilis ClpP, FRET peptide cleavage, 20 min; active = well fitted falling curve with a large enough effect; inconclusive = small, poorly fitted or top-dose-only effect; inactive = no such curve, though single readings can be large or run the other way; also: potency is read from the fitted curve at half-maximal effect; the source files actives as falling curves though it sought activators and does not explain the sign; nearly all actives have a fitted effect of over 65% in size
# Target sequence (P80244 whole entry, looked up): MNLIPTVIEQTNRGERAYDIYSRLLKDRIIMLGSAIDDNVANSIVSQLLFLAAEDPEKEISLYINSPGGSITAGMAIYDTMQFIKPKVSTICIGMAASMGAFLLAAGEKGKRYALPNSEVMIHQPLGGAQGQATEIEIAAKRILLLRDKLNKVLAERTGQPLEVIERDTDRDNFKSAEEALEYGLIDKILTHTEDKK
#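 FRET quenching reversal measured ClpP activation: 10 microg/mL B. subtilis ClpP at pH 8 with the FRET-FV decapeptide, read at 430 nm after 320 nm excitation. The 20-min minus 0-min signal was scaled between DMSO/no-enzyme wells and ADEP (5.8 microM final).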
# DT40 TDP1 no CPT = qHTS for Inhibitors of human tyrosyl-DNA phosphodiesterase 1 (TDP1): qHTS in cells in absence of CPT; Potency, µM (highest dose often 46.2 µM), inactives show top-dose activity change, negative = growth inhibition, most hits filed as inhibitors; AID 686978, 2013; actives 15% (n = 420,000); DT40 Tdp1-/- hTDP1 cells, no CPT, ATP luminescence, 48 h; also: potency is read from the fitted curve at half-maximal effect; % is scaled to controls: 0 for no effect and ±100 for the full control effect; nearly all actives have a fitted effect of over 55% in size
#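 No-CPT arm: Tdp1-/-;hTDP1 DT40 cells (400/well) plus compounds, incubated ≥48 hr at 37 °C. Readout CellTiter-Glo luminescence.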
# IL1B secr inh = inhibitors of inflammasome signaling (IL-1 beta secretion); THP-1 LPS/ATP IL-1B secretion, AlphaLISA, 16 h; hits give low values; activity change, % at 57.5 µM; actives 4.7% (n = 360,000); AID 743279; in the data active = activity change below about -50%; inconclusive = mostly about -30% to -49%; also: % is scaled to controls: 0 for no effect and ±100 for the full control effect
#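 Secreted IL-1B measured by AlphaLISA bead assay after 16 h compound exposure of THP-1 cells; compounds (final up to 57.5 uM) added 1 h before LPS (250 ng/mL) and ATP (1.25 mM) stimulation; lower signal means less secretion.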
# * = called active by the depositor; ? = inconclusive; · = not tested or not shown. Compounds with a hit are over-represented: about 21% of the library has one in this group of screens. Unless noted, calls follow the shape of the dose curve; as a rule, active = well fitted inhibition curve with a large enough effect; inconclusive = small, poorly fitted or top-dose-only effect; inactive = flat fitted curve, though single readings scatter.
SMILES,DRD3 antagonist,DRD3 agonist,DT40 TDP1 CPT,ClpP mod,DT40 TDP1 no CPT,IL1B secr inh
CN(C)CCCN(C(=O)c1cc2ccccc2oc1=O)c1nc2c(F)cccc2s1,-8.6,-12.9,-8.6%,3.7%,-25.8%,-20.8
CC(=O)CSc1ccc(-c2nc3cc(C)c(C)cc3[nH]2)cn1,4.4,-2.0,?,·,?,-82.3*
O=C(Nc1ccc(Cl)cc1)c1cccc(N2C(=O)C3C4CCC(C4)C3C2=O)c1 (centres undefined),0.0,-5.5,?,-2.6%,14.6µM*,-15.0
O=C(c1cc(C2CC2)nn1-c1ccccc1)N1CCN(Cc2ccccc2)CC1,0.0,-2.0,?,1.6%,?,-9.8
Cc1ccc(C2/C(=C(\O)c3c(C)nc4ccccn34)C(=O)C(=O)N2CCN(C)C)o1 (centres undefined),11.0,43.0*,-4.9%,3.5%,6.2%,-5.8
CCC(CC)c1nnc(NC(=O)CCS(=O)(=O)Cc2ccccc2)s1,1.3,-14.0,?,-2.6%,14.6µM*,-17.6
COc1ccc(Cl)cc1-c1cc(C(=O)NCc2ccccc2)[nH]n1,-59.0*,-22.7,16.4µM*,-10.6%,20.6µM*,-10.6
COc1ccc(C(=O)Nc2ccc(N3CCN(c4ccc(OC)cc4)CC3)c(C#N)c2)cc1,13.9,0.4,-23.9%,-13.7%,-9.7%,8.7
COc1ccc(Oc2ncc3nc(C)c(=O)n(Cc4cccc(OC)c4)c3n2)cc1,·,·,-5.1%,·,-11.1%,·
CCCCC(=O)Nc1cc2nn(-c3ccc(OCC)cc3)nc2cc1C,·,6.7,-2.3%,-20.4%,-23.1%,·
O=C(Nc1ccncc1)C1CCN(S(=O)(=O)c2ccccc2)CC1,7.4,-13.6,?,·,?,30.0
Cc1ccc(NC(=O)Cn2c(=O)n(Cc3ccccc3)c(=O)c3sc4ccccc4c32)cc1,·,0.1,5.8µM*,-17.8%,5.8µM*,·
COC(=O)c1ccc(CSc2nnc(C)s2)cc1,-3.1,-4.7,11.6µM*,0.4%,10.3µM*,0.0
COc1cc(NC(=O)C2CCCCC2)c(OC)cc1NC(=O)c1ccccc1,21.1,24.8,-17.3%,·,-19.2%,-12.4
Cc1cc(C)n(Cc2ccc(Cl)cc2Cl)c(=O)c1S(=O)(=O)c1ccccc1,-2.8,-8.7,?,?,23.1µM*,11.1
CC(C)NC(=O)Cn1cc(S(=O)(=O)N2CCCC2)c(S(=O)(=O)N2CCCC2)c1,6.5,-5.9,12.5%,·,16.5%,1.8
COc1cccc(NC(=O)c2ccc(NCCCN3CCC(C)CC3)c([N+](=O)[O-])c2)c1,-53.6*,-19.7,?,·,16.4µM*,-64.5*
COc1cccc(NC(=O)c2ccnc(N3CCC(C(=O)NCc4cc(OC)ccc4OC)CC3)c2)c1,16.6,1.0,23.1µM*,?,16.4µM*,-2.4
COCCNC(=O)C1CCCN(C(=O)c2cncc(Br)c2)CC1 (centres undefined),-77.2*,-17.8,1.4%,-1.8%,-4.3%,3.2
CC(=O)N1CCN(c2ccc(NCc3ccc(F)cc3)cc2)CC1,-0.7,0.2,-19.6%,1.7%,3.3%,14.3
CC(=O)N1CCN(C(C(=O)Nc2c(C)cccc2C)c2ccccc2OC(F)(F)F)CC1 (centres undefined),9.5,4.6,0.1%,0.4%,-5.6%,18.6
CC1=C(C(=O)OC2CCCC2)C(c2coc3ccccc3c2=O)C2=C(CC(C)(C)CC2=O)N1 (centres undefined),4.3,-14.9,16.4µM*,-1.0%,?,-11.4
CC1CCCCN1c1cc(C#N)c(C#N)cc1[N+](=O)[O-] (centres undefined),-27.7,-9.9,18.4µM*,0.0%,-23.5%,-5.6
CN(C)CCNC(=O)CN1C(=O)CCn2nc(-c3cn(C)c4ccccc34)cc21,·,-8.6,-13.3%,-10.5%,4.4%,·
CCCNC(=O)c1ccc(Cn2cc(-c3ccc(OC)cc3)nc2C(C)N)cc1 (centres undefined),-5.6,-6.0,?,-13.9%,-16.2%,-8.2
SMILES,DRD3 antagonist,DRD3 agonist,DT40 TDP1 CPT,ClpP mod,DT40 TDP1 no CPT,IL1B secr inh
CCOc1ccc2nc(N3C(=O)CNC3=S)sc2c1,-15.9,-0.4,16.4µM*,·,6.51µM*,-96.8*
CCOC(=O)C1=C(CC)Nc2ccccc2N=C1NC(=O)c1cc(C)on1,33.9,8.5,-23.0%,-0.7%,?,0.0
O=C(C1CC1)N1CCN(c2nc3ccc(F)cc3s2)CC1,·,4.2,?,0.4%,?,·
Fc1ccc2[nH]c3c(NCc4ccco4)ncnc3c2c1,·,·,7.08µM*,4.3%,8.91µM*,·
COc1ccc(CNC(=O)C2CCN(C(=O)c3ccc(-c4ccccc4)cc3)CC2)cc1,-12.4,0.9,?,-1.8%,?,-20.2
Cc1ccc(NC(=O)c2sc(-n3nc(C)c(Cc4ccc5c(c4)OCO5)c3C)nc2C)cc1Cl,·,-11.6,?,-6.1%,?,·
NCCN1C(=O)c2ccccc2C1(O)c1ccc(Cl)cc1 (centres undefined),?,-7.3,?,0.7%,13µM*,-27.3
O=C(c1cc2nc(-c3cccs3)cc(C(F)(F)F)n2n1)N1CCCc2ccccc21,?,-2.8,18.4µM*,-5.6%,?,9.9
COc1ccccc1CC(=O)Nc1ccc2nc(Nc3cccc(C(F)(F)F)c3)cc(C)c2c1,·,0.2,7.31µM*,4.0%,5.8µM*,·
Cn1c(C(=O)N2CCN(c3ccc(Cl)cc3)CC2)cc2c(=O)[nH]c3ccccc3c21,41.3,0.7,?,5.6%,20.6µM*,?
CN(CC(=O)Nc1ccccc1Cl)C(=O)COC(=O)c1ccc([N+](=O)[O-])s1,-10.5,1.0,?,-2.2%,-11.3%,-1.5
Cc1ccc(-n2nc(C)c3c(C)c(CCC(=O)NC(C)c4ccccc4)c(C)nc32)cc1 (centres undefined),2.3,7.7,?,-24.1%,?,0.0
Cc1cccc(NC(=O)CSc2nc3c([nH]c4ccccc43)c(=O)n2C)c1,-70.5*,-3.0,8.2µM*,-16.7%,11.6µM*,18.1
Cc1ccc2nc(Cl)c3cc(C(=O)N4CCCCC4)sc3c2c1,·,5.5,?,-1.0%,-101.3%,·
CC(=O)Nc1cc(-c2cccc(C(=O)N(C)C)c2)cn2c(-c3cccc(C(=O)N(C)C)c3)cnc12,0.0,-0.2,?,?,?,-4.2
CO[C@H]1C=CO[C@@]2(C)Oc3c(C)c(O)c4c(O)c(cc(O)c4c3C2=O)NC(=O)/C(C)=C\C=C/[C@H](C)[C@H](O)[C@@H](C)[C@@H](O)[C@@H](C)[C@H](OC(C)=O)[C@@H]1C,·,-6.0,-3.6%,·,-12.1%,·
FC(F)(F)c1ccccc1Cc1c(-c2cccc(Cl)c2)nc2ccc(Cl)cn12,-15.4,56.7*,?,-24.8%,?,23.2
COc1cc(/C=N/N2CCN(c3ccccc3OC)CC2)ccc1OC(C)=O,4.2,1.2,-7.4%,28.2µM*,-1.9%,4.1
CC1CCCCC1NC(=O)/C(C#N)=C/c1ccc2c(c1)OCCO2 (centres undefined),-11.1,-1.1,?,-2.8%,?,-101.7*
O=C(NC1CCCCC1)C(c1cccnc1)N(C(=O)c1csnn1)c1ccccc1F (centres undefined),-0.3,-6.1,16.0%,0.0%,-1.2%,37.3
CCC(C)c1ccc(NC(=O)c2ccco2)cc1 (centres undefined),6.9,5.0,?,-0.7%,?,-0.3
COc1ccc(NC(=O)N2CCCC3(CCN(C(=O)c4ccc(OC)cc4)CC3)C2)cc1,·,·,4.2%,·,-29.7%,·
